# Values without a mark were called inactive. Records with an inconclusive call do not appear. Calls of active or inactive are those of the source. Unless noted, the call rests on the fitted dose curve; in most records, active means well fitted curve in the direction sought with a large enough effect; inconclusive means small, poorly fitted or top-dose-only effect, or another doubt; inactive means no such curve, though single readings can be large; an effect the other way counts as inactive or inconclusive.
# Key:
# [1] = biological target: Lysosomal acid glucosylceramidase (Homo sapiens) (UniProt P04062); assay: Glucocerebrosidase-p2 (AID 348; in the data active means potency below about 10 µM; further: potency means the concentration at half of the fitted maximal effect); details: purified GBA, blue fluorogenic substrate, 40 min
# In short: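 Compounds titrated from 0.6 nM upwards against 0.2 nM enzyme in pH 5.9 citric acid/KH2PO4, taurocholate, tween-20; blue fluorogenic substrate 80 uM, 40 min room temperature, stopped and read Ex 365/Em 440 for AC50.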
# [2] = AP1 Signaling Pathway (AID 357; active means well fitted curve in either direction with a large enough effect, not every such curve was filed as active; further: on the % scale 0 is the no-effect control and ±100 the full control effect); details: ME-180 AP-1-bla reporter, EGF-induced, beta-lactamase ratio, 5 h; at 7.69 µM (top of the series) unless noted
# In short: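 ME-180 cells with beta-lactamase reporter under AP-1 response element, stimulated with EC50 EGF; compounds tested in titration series, 5 h at 37 °C. CCF4 substrate added 2.5 h at room temperature; 460/530 nm emission ratio gave %activity and AC50.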
# [3] = NFAT Signaling Pathway (AID 444; active means well fitted curve in either direction with a large enough effect, not every such curve was filed as active;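 further: carbachol stimulus at about its EC50 of 1 µM final; on the % scale 0 is the no-effect control and ±100 the full control effect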); details: Jurkat NFAT-bla M1, carbachol, beta-lactamase ratio, 5 h; at 7.69 µM (top of the series) unless noted
# In short: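 Jurkat cells with NFAT-driven β-lactamase reporter and co-expressed M1 receptor, stimulated with carbachol (final 1 uM, ~EC50), compound titration, 5 h at 37 °C. CCF4 loaded 1 h at RT; 460/530 nm ratio gave %activity and AC50.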
# [4] = Stat Signaling Pathway (AID 446; active means well fitted curve in either direction with a large enough effect, not every such curve was filed as active;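 further: ME-180 cervical cancer cells given 40 pM IL-6 alongside compound; SIE-controlled beta-lactamase reporter measured as 460/530 nm FRET emission ratio; on the % scale 0 is the no-effect control and ±100 the full control effect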); details: ME-180 SIE beta-lactamase reporter, IL-6 stimulated, 5 h; at 7.69 µM (top of the series) unless noted
# In short: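 Reporter line: ME-180 cervical carcinoma, SIE-beta-lactamase. Treatment: compound with 40 pM IL-6, 5 hrs, 37 C, in low-serum OPTI-MEM with 10 mM HEPES pH 7.3. Detection: 460/530 nm fluorescence.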
# [5] = biological target: Glucocorticoid receptor (Homo sapiens) (UniProt P04150); assay: GR-GFP Redistribution (AID 450;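 active means compounds whose dose series gives a full or clear partial fitted curve of increased nuclear translocation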; further: potency means the concentration at half of the fitted maximal effect); details: U2OS GR-GFP nuclear translocation, laser cytometry, 2 h
# [6] = biological target: Glucocorticoid receptor (Homo sapiens) (UniProt P04150); assay: GR-EFC Redistribution (AID 451; calls by dose curve; further: potency means the concentration at half of the fitted maximal effect); details: CHO-K1 GR-EFC translocation, beta-gal luminescence, 2 h
# In short: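 CHO-K1 cells expressing nuclear EA and GR-ED fragments of b-gal; compounds titrated up to 46 uM final, 2 h at 37 C. GR nuclear translocation read as complemented b-gal luminescence after 1 h RT detection.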
# [7] = biological target: Mitogen-activated protein kinase 10 (Mus musculus) (UniProt Q61831); assay: JNK3 AlphaScreen Assay (AID 530; active means well fitted curve in either direction with a large enough effect, not every such curve was filed as active;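 further: kinase came from lysate of stimulated human HepG2 cells; signal reports phosphorylation of biotinylated GST-cJun 1-79 at Ser73 with 10 µM ATP; on the % scale 0 is the no-effect control and ±100 the full control effect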); details: JNK3 lysate, c-Jun phosphorylation; series mostly up to 57.1 µM
# In short: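 Pre-activated (IL-1β/TNFα) JNK3 in HepG2 lysates phosphorylates biotin-GST-cJun(1-79), 10 uM ATP; anti-phospho-cJun(Ser73) AlphaScreen read at room temperature, pH 7.6 Tris buffer. Compounds pre-incubated 15 min as titrations.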
# [8] = biological target: 3',5'-cyclic-AMP phosphodiesterase 4B (Homo sapiens) (UniProt Q07343); assay: qHTS Assay for Inhibitors of PDE-IV (AID 607; active means well fitted activation curve with a large enough effect in the main read-out, with a control signal flat, not every such curve was filed as active; further: % of control where 0% means no effect); details: HEK293 ACTOne CNG channel cells, membrane potential fluorescence; series mostly up to 22.9 µM
# In short: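 Cell-based read-out of cAMP via a modified cyclic nucleotide-gated channel and membrane potential dye (535/590 nm) in HEK293 cells expressing PDE4 endogenously. Compounds tested up to 22.9 uM final; 100 uM RO 20-1724 reference.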
# [9] = qHTS Assay for Identification of Small Molecule Agonists for Hypoxia Response Element Signaling Pathway (AID 914; active means well fitted activation curve with a large enough effect in the signal ratio, with a control signal flat, not every such curve was filed as active; the % refers to the signal ratio; further: % of control where 0% means no effect); details: ME-180 (cervical carcinoma) HRE-bla reporter, beta-lactamase ratio, CoCl2, 17 h; activation: hits give high values
# In short: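 Compounds in a titration series were added to ME-180 reporter cells alongside an EC50 level of CoCl2. After 17 hours, beta-lactamase activity was read as the 460nm/530nm emission ratio of CCF4, giving AC50 values.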
# [10] = biological target: Dual specificity protein kinase CLK4 (Homo sapiens) (UniProt Q9HAZ1); assay: qHTS Assay for Inhibitors of CDC-like Kinase 4 (Kinase-Glo Assay) (AID 1770); details: recombinant Clk4, Kinase-Glo ATP depletion luminescence; series mostly up to 66.7 µM; further: on the % scale 0 is the no-effect control and ±100 the full control effect; nearly all actives have a fitted effect of over 65% in size
# In short: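 Recombinant human Clk4 (25 nM) phosphorylated RS repeat peptide (100 uM) with 1 uM ATP in Tris pH 7.5/MgCl2/EGTA/DTT/Triton buffer for 4.5 h at room temperature. Residual ATP was quantified by Kinase-Glo luciferase luminescence.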
# [11] = biological target: Dual specificity protein kinase CLK4 (Homo sapiens) (UniProt Q9HAZ1); assay: qHTS Assay for Inhibitors of CDC-like Kinase 4 (ADP-FP Assay) (AID 1795); details: Transcreener ADP fluorescence polarization; series mostly up to 50 µM; further: nearly all actives have a fitted effect of over 60% in size; further: potency means the concentration at half of the fitted maximal effect
# In short: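 Recombinant human Clk4 (6.25 nM) phosphorylated RS repeat peptide (100 uM) with 1 uM ATP in Tris pH 7.5/MgCl2/EGTA/DTT/Triton buffer for one hour. ADP was quantified by Transcreener competitive fluorescence polarization against an ADP calibration curve.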
# [12] = biological target: Ubiquitin carboxyl-terminal hydrolase 1 (Homo sapiens) (UniProt O94782); assay: Inhibitors of USP1/UAF1: Pilot qHTS (AID 504865); details: purified USP1/UAF1, Ub-rhodamine cleavage fluorescence; series mostly up to 54.9 µM; further: nearly all actives have a fitted effect of over 35% in size; further: potency means the concentration at half of the fitted maximal effect
# In short: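 USP1/UAF1 complex (1nM) preincubated with compound 15 min at room temperature, then Ub-Rho substrate (150nM final) added. Fluorescence read kinetically at 480/540 nm, 6 reads every 60 seconds. Buffer: 50mM HEPES pH 7.8, 0.5mM EDTA, 0.1 mg/ml BSA, 1mM TCEP, 0.01% Tween-20.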
# [13] = Primary qHTS for small molecule stabilizers of the endoplasmic reticulum resident proteome: Secreted ER Calcium Modulated Protein (SERCaMP) assay (AID 1508630); details: SH-SY5Y GLuc-SERCaMP (Gaussia luciferase released on ER calcium loss) secretion, thapsigargin, luminescence; series mostly up to 38.4 µM; further: on the % scale 0 is the no-effect control and ±100 the full control effect
# In short: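 GLuc-SERCaMP-expressing SH-SY5Y cells, pretreated 16 h with compound, are challenged with thapsigargin to empty ER calcium stores; after 4 h, coelenterazine is added directly to the medium and luminescence is imaged.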
# [14] = biological target: Cytochrome P450 1A2 (Homo sapiens) (UniProt P05177); assay: p450-cyp1a2 (AID 410; calls by dose curve; further: potency means the concentration at half of the fitted maximal effect); details: recombinant CYP1A2, luciferin-ME demethylation, luminescence; series mostly up to 57 µM
# In short: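 Luminescent readout of luciferin formed from Luciferin-ME by human CYP1A2; data normalized against complete inhibition by 57 uM furafylline. Enzyme 20nM, substrate 100uM at Km, 100mM KPO4 buffer, 60 min reaction at room temperature.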
# [15] = biological target: Cytochrome P450 3A4 (Homo sapiens) (UniProt P08684); assay: qHTS Assay for Activators of Cytochrome P450 3A4 (AID 885); details: recombinant CYP3A4, Luciferin-PPXE luminescence, 60 min; series mostly up to 57.1 µM; further: nearly all actives have a fitted effect of over 65% in size
# In short: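 Signal was normalized against complete inhibition by 57 uM ketoconazole. The reaction used 20nM CYP3A4 with 25uM Luciferin-PPXE, 10-min compound preincubation and a 60-min NADPH-supported step at RT.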
# [16] = biological target: Cytochrome P450 3A4 (Homo sapiens) (UniProt P08684); assay: qHTS Assay for Inhibitors and Substrates of Cytochrome P450 3A4 (AID 884); details: recombinant CYP3A4, Luciferin-PPXE luminescence; series mostly up to 57.1 µM; further: potency means the concentration at half of the fitted maximal effect; nearly all actives have a fitted effect of over 50% in size
# In short: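 20 nM human CYP3A4 with 25 uM Luciferin-PPXE (at KM) in 200 mM KPO4, preincubated 10 min with compound; NADPH regeneration started a 60 min RT reaction. Luciferin detected by luminescence, normalized to 57 uM ketoconazole as full inhibition.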
# [17] = biological target: Cytochrome P450 2C19 (Homo sapiens) (UniProt P33261); assay: qHTS Assay for Inhibitors and Substrates of Cytochrome P450 2C19 (AID 899); details: recombinant CYP2C19, luciferin-H EGE luminescence; series mostly up to 57.1 µM; further: potency means the concentration at half of the fitted maximal effect; nearly all actives have a fitted effect of over 60% in size
# In short: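 Luminescent read-out of luciferin formed from Luciferin-H EGE (10uM, equal to KM). Enzyme 5nM in 50mM KPO4; compound added, 10 min at 37C, then NADPH regenerating system for 60 min at 37C. Full inhibition defined by 57uM ketoconazole.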
# Chain of Cytochrome P450 1A2 (Homo sapiens) (P05177 whole entry, looked up): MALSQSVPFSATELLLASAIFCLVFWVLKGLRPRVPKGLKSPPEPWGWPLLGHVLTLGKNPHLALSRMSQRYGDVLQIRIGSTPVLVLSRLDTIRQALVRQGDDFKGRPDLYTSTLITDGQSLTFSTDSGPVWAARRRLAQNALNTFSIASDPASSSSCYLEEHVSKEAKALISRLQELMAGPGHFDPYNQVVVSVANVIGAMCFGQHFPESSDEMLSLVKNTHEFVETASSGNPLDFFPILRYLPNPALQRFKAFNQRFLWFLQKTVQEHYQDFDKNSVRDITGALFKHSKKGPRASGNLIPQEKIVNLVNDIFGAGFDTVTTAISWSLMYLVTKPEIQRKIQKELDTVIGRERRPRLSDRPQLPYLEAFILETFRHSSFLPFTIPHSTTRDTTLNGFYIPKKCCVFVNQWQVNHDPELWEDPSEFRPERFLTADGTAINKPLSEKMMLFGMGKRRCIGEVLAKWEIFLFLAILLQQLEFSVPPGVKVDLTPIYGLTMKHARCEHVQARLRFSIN
# Chain of Cytochrome P450 3A4 (Homo sapiens) (P08684 whole entry, looked up): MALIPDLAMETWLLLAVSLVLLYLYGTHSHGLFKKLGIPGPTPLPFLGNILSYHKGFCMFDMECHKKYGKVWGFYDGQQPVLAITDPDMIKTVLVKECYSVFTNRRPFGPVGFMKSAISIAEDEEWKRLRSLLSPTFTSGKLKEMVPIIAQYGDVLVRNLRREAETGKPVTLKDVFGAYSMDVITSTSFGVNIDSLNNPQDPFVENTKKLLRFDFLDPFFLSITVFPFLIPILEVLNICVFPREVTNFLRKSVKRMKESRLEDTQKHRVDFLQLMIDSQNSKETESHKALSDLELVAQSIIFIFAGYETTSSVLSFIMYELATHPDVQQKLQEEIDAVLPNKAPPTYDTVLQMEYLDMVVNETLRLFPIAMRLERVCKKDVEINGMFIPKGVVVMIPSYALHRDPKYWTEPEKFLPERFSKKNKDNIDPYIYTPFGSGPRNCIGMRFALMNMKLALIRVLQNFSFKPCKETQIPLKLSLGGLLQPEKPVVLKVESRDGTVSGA
# Chain of Glucocorticoid receptor (Homo sapiens) (P04150 whole entry, looked up, the tested form may be a part): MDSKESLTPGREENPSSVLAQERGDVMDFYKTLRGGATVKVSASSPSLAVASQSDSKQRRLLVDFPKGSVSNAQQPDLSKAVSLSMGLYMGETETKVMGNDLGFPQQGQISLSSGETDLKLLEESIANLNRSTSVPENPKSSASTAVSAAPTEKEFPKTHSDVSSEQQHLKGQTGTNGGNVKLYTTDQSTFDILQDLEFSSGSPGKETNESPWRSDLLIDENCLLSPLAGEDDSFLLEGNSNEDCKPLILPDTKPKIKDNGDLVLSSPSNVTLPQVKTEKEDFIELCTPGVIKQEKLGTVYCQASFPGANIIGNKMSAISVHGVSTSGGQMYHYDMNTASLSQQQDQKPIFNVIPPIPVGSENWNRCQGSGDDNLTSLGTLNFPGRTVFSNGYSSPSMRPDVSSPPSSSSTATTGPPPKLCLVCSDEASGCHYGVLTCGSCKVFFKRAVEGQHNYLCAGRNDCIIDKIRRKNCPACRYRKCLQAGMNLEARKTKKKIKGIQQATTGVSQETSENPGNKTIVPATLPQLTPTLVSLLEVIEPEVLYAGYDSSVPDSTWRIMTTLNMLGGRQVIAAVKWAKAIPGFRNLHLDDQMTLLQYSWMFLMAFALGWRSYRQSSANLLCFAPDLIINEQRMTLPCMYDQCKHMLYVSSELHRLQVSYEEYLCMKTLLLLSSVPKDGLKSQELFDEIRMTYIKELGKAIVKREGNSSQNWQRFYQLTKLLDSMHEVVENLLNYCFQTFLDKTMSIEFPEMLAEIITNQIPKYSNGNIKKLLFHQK
# Chain of Dual specificity protein kinase CLK4 (Homo sapiens) (Q9HAZ1 whole entry, looked up): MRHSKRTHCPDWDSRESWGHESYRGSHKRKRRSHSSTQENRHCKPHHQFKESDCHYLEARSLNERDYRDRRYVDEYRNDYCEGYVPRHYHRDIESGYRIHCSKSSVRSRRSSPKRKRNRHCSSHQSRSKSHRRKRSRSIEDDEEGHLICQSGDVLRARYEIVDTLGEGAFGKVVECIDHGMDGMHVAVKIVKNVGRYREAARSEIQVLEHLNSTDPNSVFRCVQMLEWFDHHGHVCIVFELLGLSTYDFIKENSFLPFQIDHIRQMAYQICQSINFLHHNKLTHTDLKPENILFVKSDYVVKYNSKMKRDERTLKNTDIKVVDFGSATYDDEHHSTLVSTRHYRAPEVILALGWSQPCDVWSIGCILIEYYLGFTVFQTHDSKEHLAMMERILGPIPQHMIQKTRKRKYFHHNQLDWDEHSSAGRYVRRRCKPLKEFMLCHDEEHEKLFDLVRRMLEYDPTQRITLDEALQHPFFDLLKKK
# Chain of 3',5'-cyclic-AMP phosphodiesterase 4B (Homo sapiens) (Q07343 whole entry, looked up): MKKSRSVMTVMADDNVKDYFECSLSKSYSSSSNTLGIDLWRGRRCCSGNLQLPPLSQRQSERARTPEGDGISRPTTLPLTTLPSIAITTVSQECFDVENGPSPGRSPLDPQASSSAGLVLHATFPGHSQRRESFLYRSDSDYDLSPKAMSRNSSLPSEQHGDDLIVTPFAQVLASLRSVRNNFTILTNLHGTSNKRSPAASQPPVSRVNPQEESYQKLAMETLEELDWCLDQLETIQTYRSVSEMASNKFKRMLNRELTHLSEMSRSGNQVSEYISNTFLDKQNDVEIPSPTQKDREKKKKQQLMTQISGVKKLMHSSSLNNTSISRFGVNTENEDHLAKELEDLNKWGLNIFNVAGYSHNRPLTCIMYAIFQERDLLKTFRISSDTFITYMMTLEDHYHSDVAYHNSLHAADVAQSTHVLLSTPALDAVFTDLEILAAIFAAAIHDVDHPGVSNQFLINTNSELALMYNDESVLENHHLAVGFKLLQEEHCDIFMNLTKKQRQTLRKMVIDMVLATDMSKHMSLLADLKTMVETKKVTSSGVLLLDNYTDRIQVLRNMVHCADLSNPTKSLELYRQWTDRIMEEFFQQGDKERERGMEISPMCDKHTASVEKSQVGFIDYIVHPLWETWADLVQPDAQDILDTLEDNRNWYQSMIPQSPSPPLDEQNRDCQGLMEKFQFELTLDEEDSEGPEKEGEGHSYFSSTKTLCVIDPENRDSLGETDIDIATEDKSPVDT
# Chain of Lysosomal acid glucosylceramidase (Homo sapiens) (P04062 whole entry, looked up): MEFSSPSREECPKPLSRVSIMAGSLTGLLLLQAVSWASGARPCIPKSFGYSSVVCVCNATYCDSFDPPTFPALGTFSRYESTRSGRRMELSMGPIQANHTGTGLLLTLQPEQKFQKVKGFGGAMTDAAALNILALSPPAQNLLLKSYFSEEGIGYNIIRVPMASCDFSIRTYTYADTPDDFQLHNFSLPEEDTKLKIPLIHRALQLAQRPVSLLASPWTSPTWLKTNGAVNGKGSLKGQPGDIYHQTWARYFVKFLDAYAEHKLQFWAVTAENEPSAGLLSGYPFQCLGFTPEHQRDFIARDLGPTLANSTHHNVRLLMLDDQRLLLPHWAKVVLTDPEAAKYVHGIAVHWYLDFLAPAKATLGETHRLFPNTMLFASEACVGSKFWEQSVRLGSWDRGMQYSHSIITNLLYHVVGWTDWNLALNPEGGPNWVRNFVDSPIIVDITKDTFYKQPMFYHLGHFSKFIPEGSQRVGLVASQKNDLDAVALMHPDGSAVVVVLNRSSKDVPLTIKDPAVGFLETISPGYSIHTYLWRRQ
# Chain of Ubiquitin carboxyl-terminal hydrolase 1 (Homo sapiens) (O94782 whole entry, looked up): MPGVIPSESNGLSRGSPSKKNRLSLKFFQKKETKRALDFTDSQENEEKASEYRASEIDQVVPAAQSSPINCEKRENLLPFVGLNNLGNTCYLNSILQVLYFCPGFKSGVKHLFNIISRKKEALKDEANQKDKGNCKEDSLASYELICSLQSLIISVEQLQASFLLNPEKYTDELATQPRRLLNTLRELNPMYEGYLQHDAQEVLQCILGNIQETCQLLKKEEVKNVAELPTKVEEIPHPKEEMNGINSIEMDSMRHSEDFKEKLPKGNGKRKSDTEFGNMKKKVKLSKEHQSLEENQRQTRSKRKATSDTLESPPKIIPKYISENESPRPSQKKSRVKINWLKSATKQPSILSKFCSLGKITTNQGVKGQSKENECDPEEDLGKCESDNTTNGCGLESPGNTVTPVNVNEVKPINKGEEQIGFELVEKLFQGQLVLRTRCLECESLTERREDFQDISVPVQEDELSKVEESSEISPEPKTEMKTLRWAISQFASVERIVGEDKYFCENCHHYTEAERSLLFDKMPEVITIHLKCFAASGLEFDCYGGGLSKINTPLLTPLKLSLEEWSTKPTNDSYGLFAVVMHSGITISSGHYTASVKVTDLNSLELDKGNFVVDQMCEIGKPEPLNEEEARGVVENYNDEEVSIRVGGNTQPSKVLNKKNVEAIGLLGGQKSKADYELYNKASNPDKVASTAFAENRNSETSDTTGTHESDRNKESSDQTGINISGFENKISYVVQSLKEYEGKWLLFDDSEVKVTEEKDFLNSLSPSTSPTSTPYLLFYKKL
# Chain of Cytochrome P450 2C19 (Homo sapiens) (P33261 whole entry, looked up): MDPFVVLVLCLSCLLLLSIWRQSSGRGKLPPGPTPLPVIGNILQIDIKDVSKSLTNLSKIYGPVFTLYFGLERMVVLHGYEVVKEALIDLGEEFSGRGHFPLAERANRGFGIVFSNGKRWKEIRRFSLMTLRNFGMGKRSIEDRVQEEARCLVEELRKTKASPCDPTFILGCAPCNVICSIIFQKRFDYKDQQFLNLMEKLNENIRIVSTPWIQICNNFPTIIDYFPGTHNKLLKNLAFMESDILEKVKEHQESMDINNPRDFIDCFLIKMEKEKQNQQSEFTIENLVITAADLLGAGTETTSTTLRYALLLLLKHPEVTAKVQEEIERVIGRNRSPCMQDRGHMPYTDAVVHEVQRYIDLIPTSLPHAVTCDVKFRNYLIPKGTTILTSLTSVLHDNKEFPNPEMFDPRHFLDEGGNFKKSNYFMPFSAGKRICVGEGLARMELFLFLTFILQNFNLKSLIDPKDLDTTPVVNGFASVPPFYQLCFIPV
SMILES,Potency [1],"activity change, negative = inhibition [2]","activity change, negative = inhibition [3]","activity, negative = inhibition [4]",Potency [5],Potency [6],Potency [7],Potency [8],activation [9],Potency [10],Potency [11],Potency [12],outcome [13],Potency [14],Potency [15],Potency [16],Potency [17]
CN1CCN(c2cc(-c3ccccc3Cl)ncn2)CC1,> 11.4 µM,-6.42%,3.06%,-1.39%,> 46 µM,> 46 µM,inactive,inactive,18%,inactive,inactive,inactive,inactive,–,–,–,–
Cc1nc2cnc(Nc3ccccc3)nc2n(CCc2ccccc2)c1=O,> 11.4 µM,-7.04%,-9.65%,-6.93%,> 9.22 µM,> 46 µM,inactive,inactive,–,inactive,inactive,inactive,inactive,2.51 µM (active),inactive,–,–
Cc1noc(C)c1-c1cncnc1Nc1ccccc1,> 2.29 µM,13.6%,11.7%,10.3%,> 46 µM,> 46 µM,inactive,inactive,–,inactive,inactive,inactive,inactive,–,inactive,3.16 µM (active),–
c1ccc2c(N3CCOCC3)nc(-c3ccoc3)nc2c1,> 11.4 µM,-5.2%,12.4%,-2.69%,> 46 µM,> 46 µM,inactive,–,–,inactive,14.1 µM (active),inactive,inactive,1.26 µM (active),inactive,6.31 µM (active),–
Cc1noc(C)c1-c1nc(Nc2ccccc2)c2ccccc2n1,–,-13.6%,-11.8%,-8.68%,> 46 µM,> 46 µM,inactive,–,–,inactive,inactive,inactive,inactive,0.251 µM (active),inactive,6.31 µM (active),–
O=c1c(-c2cccs2)nc2cnc(N3CCNCC3)nc2n1Cc1cccs1,> 11.4 µM,–,–,–,> 9.22 µM,> 46 µM,inactive,inactive,–,inactive,inactive,28.2 µM (active),inactive,3.98 µM (active),inactive,2.51 µM (active),5.01 µM (active)

# Reference: PubChem BioAssay (NCATS)
